Laboratory results reported in PubChem BioAssay AID463173 (ICCB-Longwood Screening Facility, Harvard Medical School, 2010).
The campaign covered roughly 52,000 compounds. About 1,700 (3.3%) were called active. Cut-off read from the data, not from the text of the source: active = survival mostly below about 52% (no sharp cut-off); inactive = mostly above about 56%. For the sample, actives were picked, then their nearest neighbours and some compounds at random.

These compounds were tested on Wild type (assay: growth inhibition of S. aureus wild type versus tarO mutant, primary screen, teichoic acid synthesis inhibitors, RN4220, OD600 (AID 463173)). Details: S. aureus RN4220 wild type/DeltatarO growth, OD600, 18 h, stronger effect = lower value, screened at 18.75 µg/mL (by protocol).

Q: Which survival does the source give for Cc1ccccc1CN1CCN(CC(=O)NCc2ccccc2Cl)C1=O here?
A: 77% (inactive)

Q: How did the survival turn out when Cc1cccc(OC(=O)c2cc(-c3ccc(C)c(C)c3)on2)c1 was run?
A: -7% (active)

Q: COc1ccc(OC)c(CNC(=O)CN(c2ccc(C)cc2)S(=O)(=O)N(C)C)c1 was tested. Which survival did it give?
A: 80% (inactive)

Q: Which survival does the source give for CCN1/C(=C\C=C2C(=O)OC(C)(C)OC2=O)Sc2ccccc21 here?
A: 94% (inactive)

Q: With CN(C)CCCN(C(=O)c1cccs1)c1nc2ccc(F)cc2s1 as the compound, how does the survival read?
A: 76% (inactive)

Q: With Oc1ccc(/C=C/c2nc(-c3ccccc3O)n(-c3ccccc3)n2)c(O)c1 as the compound, how does the survival read?
A: -1% (active)

Q: For COc1ccc(C(=O)NCc2nc(-c3cccc(C)c3)no2)cc1OC, which survival is on record?
A: 113% (inactive)

Q: With N#Cc1cc[n+](CC(=O)c2cccs2)cc1 as the compound, how does the survival read?
A: 102% (inactive)

Q: Which survival does the source give for CN(C)c1oc(/C=C/c2ccc(F)cc2)nc1C#N here?
A: 87% (inactive)

Q: With O=C(NCCc1ccccc1)c1cc(-c2cccc(Cl)c2)on1 as the compound, how does the survival read?
A: 87% (inactive)

Q: How did the survival turn out when COC(=O)c1ccc(NC(=O)N2CCC(CN3CCc4ccccc4C3)CC2)cc1 was run?
A: 1% (active)

Q: Which survival does the source give for Cc1cc(C)n(-c2nc3ccccc3nc2Nc2cccc(C(F)(F)F)c2)n1 here?
A: 86% (inactive)

Q: With CCN(CC)CCn1c(-c2ccccc2)csc1=Nc1ccccc1 as the compound, how does the survival read?
A: 45% (inactive)

Q: For CCOC(=O)Cn1c(=O)n(CC2CCCO2)c2nc(-c3ccccc3)nc(C(N)=O)c21 (stereo not drawn), which survival is on record?
A: 56% (inactive)

Q: With COCCCNC(=O)CSc1nc2cc3c(cc2c(=O)n1CCCC(=O)NCc1ccc(OC)cc1)OCO3 as the compound, how does the survival read?
A: 70% (inactive)

Q: Which survival does the source give for COc1ccc(C(C)=O)cc1CSc1nc(NCc2ccc(Cl)cc2)c2ccccc2n1 here?
A: 0% (active)

Q: How did the survival turn out when CSc1ccc(/C=C(\C#N)C(=O)NC2CCCCC2)cc1 was run?
A: 95% (inactive)

Q: With O=C(Nc1ccc(N2CCC(N3CCCCC3)CC2)c(C(=O)O)c1)c1ccc(Br)cc1 as the compound, how does the survival read?
A: 75% (inactive)

Q: For Cc1cccn2c(=O)cc(CSc3nnc(NC(=O)COc4ccc(F)cc4)s3)nc12, which survival is on record?
A: -4% (active)

Q: For CCc1ccc(NC(=O)N2c3ccccc3Sc3ccccc32)cc1, which survival is on record?
A: 1% (active)

Q: For COc1cc(OC)c(NC(=O)c2cnn(-c3ccccc3)c2-n2cccc2)cc1Cl, which survival is on record?
A: 80% (inactive)

Q: For NC(=O)CSc1oc(-c2ccco2)nc1S(=O)(=O)c1ccc(Cl)cc1, which survival is on record?
A: 68% (inactive)

Q: CCNC(=S)N1CCC(n2cnc3ccccc32)CC1 was tested. Which survival did it give?
A: 98% (inactive)

Q: CC1(C)C(=O)N(CC(=O)Nc2ccc(Cl)cc2)c2ccccc21 was tested. Which survival did it give?
A: 59% (inactive)

Q: Cc1cccc(-c2nc(CN3CCCC(C(=O)NCCc4ccc(Cl)cc4)C3)c(C)o2)c1 (stereo not drawn) was tested. Which survival did it give?
A: 29% (inactive)

Q: COc1ccccc1NC(=O)c1oc2ccccc2c1NC(=O)c1c(F)cccc1F was tested. Which survival did it give?
A: 60% (inactive)

Q: COc1cc(NC(=O)C2CCN(c3cnc4ccccc4n3)CC2)cc(OC)c1OC was tested. Which survival did it give?
A: -6% (active)

Q: CCc1ccccc1Nc1ncnc2c1nc1n2CCCC1 was tested. Which survival did it give?
A: 71% (inactive)
